# Inconclusive results are not listed. Calls of active or inactive are those of the source. Calls come from the whole dose curve; as a rule, active = well fitted curve in the direction sought with a large enough effect; inconclusive = small, poorly fitted or top-dose-only effect, or another doubt; inactive = no such curve, though single readings can be large; an effect the other way counts as inactive or inconclusive.
# System: NIH3T3
# Assay: Cytotoxic Profiling of Annotated Libraries Using Quantitative High-Throughput Screening (AID 1296008); note: nearly all actives have a fitted effect of over 60% in size
# Details: Five cell lines viability, CellTiter-Glo ATP luminescence, 48-72 h; max response: hits give low values
# In short: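 Cytotoxicity was measured as CellTiter-Glo ATP luminescence, read after 10 min at room temperature. Compound treatment of the cells lasted 48 or 72 hr at 37 degrees Celsius in a qHTS format.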
# % is set by controls: 0 for no effect and ±100 for the full control effect; potency is the fitted concentration of half-maximal effect.
Compound,max response,Potency
CC(O)(C(=O)O)C1CCC2(C)C1CCC1(C)C2CCC2C3(C)CCC(O)C(C)(COC4OC(CO)C(O)C(O)C4O)C3CCC21C (stereo not given),-2.95% (inactive),–
CCCOc1ccc(CCc2nc3cc(-c4c(C)noc4C)ccc3n2CCN2CCOCC2)cc1,-3.98% (inactive),–
N#Cc1ccc(COc2ccc(-c3cccc4nc(NC(=O)C5CC5)nn34)cc2)cn1,–,20.6 µM (active)
C=C(C)[C@@H]1CC=C(COC(=O)NC(=O)c2ncn3c(=O)n(C)nnc23)CC1,–,18.4 µM (active)
CN(C)CCN(Cc1ccc(-c2ccc(CNCCc3ccccc3)cc2)cc1)C(=O)CCC1CCCC1,–,4.11 µM (active)
CCN(CC)C(=O)c1ccc(Nc2nc(OCC3CCCCC3)c3[nH]cnc3n2)cc1,–,10.3 µM (active)
C=C1C(=O)OC2/C=C(\C)CC/C=C(\C)CC(OC(C)=O)C12 (stereo not given),–,23.1 µM (active)
CCC(C)C(=O)OC1C(C)C2(O)C(C=C(CO)CC3(O)C(=O)C(C)=CC32)C2C(C)(C)C12OC(=O)C(C)C (stereo not given),-1.26% (inactive),–
CCNC(=O)C#Cc1ccc2c(C(=Nc3ccc(CN(C)C)cc3)c3ccccc3)c(O)[nH]c2c1,–,0.709 µM (active)
COc1cc2ncnc(Oc3ccc(CC(=O)Nc4cnn(C(C)C)c4)cc3)c2cc1OC,–,23.1 µM (active)
O=C(Nc1ccnc(NC(=O)C2CC2)c1)c1c(Cl)cccc1Cl,–,6.51 µM (active)
O=c1cc(N2CCOCC2)nc2c3ccccc3ccn12,-3.69% (inactive),–
COc1cc(CCO)ccc1O[C@@H]1O[C@H](CO)[C@@H](O)[C@H](O)[C@H]1O,-23.9% (inactive),–

# System: C33A
# Assay: Primary qHTS to identify gynecologic anti-cancer compounds using libraries of approved drugs and bioactive compounds (AID 1345084); note: nearly all actives have a fitted effect of over 55% in size
# Details: Gynecologic cancer cell panel viability, ATPlite luminescence, 48 h; series mostly up to 57.5 µM; activity change, negative = cytotoxicity: at the top concentration
# In short: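 Cells, 1,000 per well, plated 16 h, then exposed 48 h at 37 C to compounds. Viability by ATPlite luminescence after 15 min at room temperature.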
Compound,"activity change, negative = cytotoxicity",Potency
CC(=O)O[C@H]1CC(C)(C)CC2[C@]13CO[C@@]21CCC2[C@@]4(C)CC[C@H](O[C@@H]5OC[C@H](O[C@@H]6O[C@H](CO)[C@@H](O)[C@H](O)[C@H]6O[C@@H]6OC[C@@H](O)[C@H](O)[C@H]6O)[C@H](O)[C@H]5O[C@@H]5O[C@H](CO)[C@@H](O)[C@H](O)[C@H]5O)[C@@](C)(CO)C4CC[C@@]2(C)[C@]1(C)C[C@H]3O (stereo not given in full),-17.3% [at 11.6 µM] (inactive),–
CC(=O)CC(=O)Nc1ccc(Cl)c(C(F)(F)F)c1,19.8% (inactive),–
CCCOc1ccc(CCc2nc3cc(-c4c(C)noc4C)ccc3n2CCN2CCOCC2)cc1,-0.242% (inactive),–
CC(NC(=O)Cc1cc(F)cc(F)c1)C(=O)NC1C(=O)N(C)c2ccccc2-c2ccccc21 (stereo not given),3.67% (inactive),–
C=C1C(=O)O[C@@H]2[C@H]3C(C)=CC(=O)C3=C(C)[C@@H](OC(=O)/C(C)=C\C)[C@H](O)[C@@H]12,-27.6% [at 38.5 µM] (inactive),–
CC1(C)CN(C(=O)c2ccc(-c3cccc4nc(NC(=O)C5CC5)nn34)cc2)C1,-3.62% (inactive),–
CCN(CC)C(=O)c1ccc(Nc2nc(OCC3CCCCC3)c3[nH]cnc3n2)cc1,-4.42% (inactive),–
C=C1C(=O)OC2/C=C(\C)CC/C=C(\C)CC(OC(C)=O)C12 (stereo not given),-13.4% (inactive),–
CCOC(=O)c1csc(Nc2ccc(Cl)cc2)n1,-12.3% (inactive),–
FC(F)(F)c1ccccc1-c1cc(C(F)(F)F)c2nc(C3=NOC4(CCCCC4)C3)[nH]c2c1,-20.1% (inactive),–
CCn1c(=O)c(-c2ccc(-c3cncs3)cc2Cl)cc2cnc(Nc3ccc(N4CCN(C)CC4)cc3)nc21,0.567% (inactive),–
CCNC(=O)C#Cc1ccc2c(C(=Nc3ccc(CN(C)C)cc3)c3ccccc3)c(O)[nH]c2c1,-22.4% [at 25.3 µM] (inactive),–
Cc1ccc(-c2ncccn2)c(C(=O)N2C[C@H](COc3ccc(F)cn3)CC[C@H]2C)c1,-15.2% (inactive),–
COc1cc2ncnc(Oc3ccc(CC(=O)Nc4cnn(C(C)C)c4)cc3)c2cc1OC,-13.5% (inactive),–
CC(C)(O)C1Cc2c(ccc(C(=O)CCc3ccccc3)c2O)O1 (stereo not given),–,11.2 µM (active)
CC(C)NC(=O)N1CC[C@H](N=C2Nc3cc(F)ccc3N(CC(F)F)c3ccc(Cl)cc32)C1,7.02% [at 11.6 µM] (inactive),–
O=C(Nc1nnc(-c2ccc3c(c2)OCCO3)o1)C1CCCCC1,-3.48% (inactive),–
CC(C)c1cccc(C(C)C)c1NC(=O)Nc1ccc(Sc2ccc([N+](=O)[O-])cc2)cc1,-4.61% (inactive),–
CC(C)(C)[C@H](NC(=O)c1ccc(N)c(Cl)c1)C(=O)N1CCC[C@H]1C(=O)N[C@H](C#N)CC(=O)O,-6.46% (inactive),–
C=C1CC[C@@H]2[C@](C)(CO)[C@H](O)CC[C@@]2(C)[C@@H]1CC(=O)C1=CCOC1=O,-32.8% [at 38.5 µM] (inactive),–
O=c1cc(N2CCOCC2)nc2c3ccccc3ccn12,-26.6% (inactive),–
CC(=O)O[C@H]1CC[C@]2(C)[C@H]3CC[C@]4(C)Oc5oc(C)cc(=O)c5C[C@H]4[C@]3(C)CC[C@H]2C1(C)C,0.812% [at 25.3 µM] (inactive),–

# From PubChem BioAssay (NCATS)
